Out of some 5,500 compounds screened, about 2,000 (36%) were called active. Another 18% or so got no clear call; they are omitted. Cut-off read from the data, not from the text of the source: active = normalized growth mostly below about 0.91 (no sharp cut-off); inconclusive = no clear call, values can overlap the other calls; inactive = mostly above about 0.92. The list shows a part of the results.
Assay: chemical genetic growth profiling, strain panel (AID 1159580);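 note: tested at 20 µM; growth read once vehicle control cultures reached saturation at 30 °C; 1 = growth at the plate median or of vehicle wells; lower values mean less growth of the strain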
Conditions: S. cerevisiae deletion strains, growth OD

Measured: normalized growth

CC(=O)O[C@H]1C[C@@H]2CC[C@@H]3[C@H](CC[C@@]4(C)[C@H]3C[C@H]([N+]3(C)CCCCC3)[C@@H]4OC(C)=O)[C@@]2(C)C[C@@H]1[N+]1(C)CCCCC1
inactive: locus YAL040C, strain CLN3, stronger effect = lower value 0.985 | locus YCL061C, strain MRC1 (second series), stronger effect = lower value 0.988 | locus YDR150W, strain NUM1, stronger effect = lower value 0.998 | locus YDR363W, strain ESC2, stronger effect = lower value 0.989 | locus YER002W, strain NOP16, stronger effect = lower value 1 | locus YGR078C, strain PAC10, stronger effect = lower value 0.996 | locus YNL128W, strain TEP1, stronger effect = lower value 1 | locus YNL175C, strain NOP13, stronger effect = lower value 1.03 | locus YNL197C, strain WHI3, stronger effect = lower value 0.998 | locus YNL224C, strain SQS1, stronger effect = lower value 0.984 | locus YNL322C, strain KRE1, stronger effect = lower value 1.01 | locus YOR083W, strain WHI5 (second series), stronger effect = lower value 0.959 | locus YPL055C, strain LGE1, stronger effect = lower value 0.98 | locus YPL241C, strain CIN2, stronger effect = lower value 0.987

CC(=O)Oc1ccc2c(c1)CCC1C2CCC2(C)C1CC(OC(C)=O)C2OC(C)=O (stereo not given)
inactive: locus YAL021C, strain ccr4, stronger effect = lower value 0.948 | locus YAL026C, strain drs2, stronger effect = lower value 1.01 | locus YAL030W, strain snc1, stronger effect = lower value 0.97 | locus YBL061C, strain skt5, stronger effect = lower value 0.997 | locus YBR009C, strain hhf1, stronger effect = lower value 0.985 | locus YBR023C, strain chs3, stronger effect = lower value 0.983 | locus YBR171W, strain sec66, stronger effect = lower value 1 | locus YBR231C, strain swc5, stronger effect = lower value 0.982 | locus YBR279W, strain paf1, stronger effect = lower value 0.987 | locus YCL011C, strain gbp2, stronger effect = lower value 0.994 | locus YCL016C, strain dcc1, stronger effect = lower value 0.978 | locus YCL069W, strain vba3, stronger effect = lower value 0.993 | locus YCR088W, strain abp1, stronger effect = lower value 0.992 | locus YDL005C, strain med2, stronger effect = lower value 0.987 | locus YDL040C, strain nat1, stronger effect = lower value 0.975 | locus YDR001C, strain nth1, stronger effect = lower value 1.01 | locus YDR069C, strain doa4, stronger effect = lower value 0.954 | locus YDR137W, strain rgp1, stronger effect = lower value 0.925 | locus YDR159W, strain sac3, stronger effect = lower value 0.902 | locus YDR195W, strain ref2 0.992 | locus YDR297W, strain sur2, stronger effect = lower value 0.988 | locus YDR334W, strain swr1, stronger effect = lower value 0.987 | locus YDR335W, strain msn5, stronger effect = lower value 1.01 | locus YDR392W, strain spt3, stronger effect = lower value 0.856 | locus YEL003W, strain gim4, stronger effect = lower value 0.986 | locus YEL037C, strain rad23, stronger effect = lower value 1.02 | locus YEL061C, strain CIN8 (second series), stronger effect = lower value 1.01 | locus YER015W, strain faa2, stronger effect = lower value 0.985 | locus YER016W, strain bim1, stronger effect = lower value 0.973 | locus YER111C, strain swi4, stronger effect = lower value 0.994 | locus YER155C, strain BEM2 (second series), stronger effect = lower value 1 | locus YFR010W, strain ubp6, stronger effect = lower value 0.997 | locus YGL167C, strain pmr1, stronger effect = lower value 0.98 | locus YGL173C, strain kem1, stronger effect = lower value 0.99 | locus YGL227W, strain vid30, stronger effect = lower value 0.995 | locus YGL240W, strain doc1, stronger effect = lower value 0.935 | locus YGL253W, strain hxk2, stronger effect = lower value 0.997 | locus YHR013C, strain ard1, stronger effect = lower value 0.961 | locus YHR027C, strain rpn1, stronger effect = lower value 0.987 | locus YHR142W, strain chs7, stronger effect = lower value 0.968 | locus YJL092W, strain hpr5, stronger effect = lower value 1.01 | locus YJL095W, strain BCK1 (second series), stronger effect = lower value 0.984 | locus YJL115W, strain asf1, stronger effect = lower value 1.01 | locus YJL129C, strain trk1, stronger effect = lower value 0.967 | locus YJL154C, strain vps35, stronger effect = lower value 0.985 | locus YJL164C, strain tpk1, stronger effect = lower value 0.952 | locus YJL166W, strain qcr8, stronger effect = lower value 0.987 | locus YJL187C, strain SWE1, stronger effect = lower value 0.99 | locus YKL160W, strain elf1, stronger effect = lower value 0.962 | locus YKR026C, strain gcn3, stronger effect = lower value 1.01 | locus YKR091W, strain srl3, stronger effect = lower value 0.988 | locus YLL001W, strain dnm1, stronger effect = lower value 1 | locus YLL026W, stronger effect = lower value 0.964 | locus YLL041C, strain sdh2, stronger effect = lower value 0.999 | locus YLR027C, strain aat2, stronger effect = lower value 0.995 | locus YLR221C, strain rsa3, stronger effect = lower value 0.978 | locus YLR258W, strain gsy2, stronger effect = lower value 0.988 | locus YLR262C, strain YPT6 (second series), stronger effect = lower value 0.877 | locus YLR320W, strain mms22, stronger effect = lower value 0.943 | locus YLR342W, strain FKS1, stronger effect = lower value 0.971 | locus YLR357W, strain rsc2, stronger effect = lower value 0.952 | locus YLR370C, strain arc18, stronger effect = lower value 0.989 | locus YLR384C, strain iki3, stronger effect = lower value 0.983 | locus YML120C, strain ndi1, stronger effect = lower value 0.997 | locus YMR058W, strain fet3, stronger effect = lower value 1 | locus YMR125W, strain sto1, stronger effect = lower value 1 | locus YMR129W, stronger effect = lower value 0.995 | locus YMR205C, strain PFK2, stronger effect = lower value 0.972 | locus YMR231W, strain pep5, stronger effect = lower value 0.996 | locus YNL071W, strain lat1, stronger effect = lower value 0.962 | locus YNL209W, strain ssb2, stronger effect = lower value 0.976 | locus YNL248C, strain rpa49, stronger effect = lower value 0.991 | locus YNL322C, strain KRE1 (second series), stronger effect = lower value 0.966 | locus YNR049C, strain mso1, stronger effect = lower value 1 | locus YOR001W, strain rrp6, stronger effect = lower value 0.983 | locus YOR070C, strain gyp1, stronger effect = lower value 0.995 | locus YOR080W, strain dia2, stronger effect = lower value 0.987 | locus YOR083W, strain WHI5, stronger effect = lower value 0.952 | locus YOR106W, strain vam3, stronger effect = lower value 0.954 | locus YOR265W, strain rbl2, stronger effect = lower value 0.996 | locus YOR270C, strain vph1, stronger effect = lower value 0.925 | locus YOR290C, strain snf2, stronger effect = lower value 0.97 | locus YPL051W, strain arl3, stronger effect = lower value 0.967 | locus YPL078C, strain atp4, stronger effect = lower value 0.987 | locus YPL240C, strain hsp82, stronger effect = lower value 0.995
active: locus YPL106C, strain sse1, stronger effect = lower value 0.831

From PubChem BioAssay AID1159580 (chemical genetic matrix, 2015)
